In all, about 5,500 compounds went through this assay and about 2,000 (36%) were called active. Inconclusive results (about 18%) are left out. No stated cut-off is given here; in the data, active means normalized growth mostly below about 0.91 (no sharp cut-off); inconclusive means no clear call, values can overlap the other calls; inactive means mostly above about 0.92. The list shows a part of the results.
Experiment: chemical genetic growth profiling, strain panel (AID 1159580);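 further: tested at 20 µM; growth read once vehicle control cultures reached saturation at 30 °C; 1 = growth at the plate median or of vehicle wells; lower values mean less growth of the strain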
Conditions: S. cerevisiae deletion strains, growth OD

Measured: normalized growth

CN1CCC(=C2c3ccccc3C=Cc3ccccc32)CC1
inactive: locus YAL013W, strain DEP1, hits give low values 0.966 | locus YAL040C, strain CLN3, hits give low values 0.99 | locus YCL061C, strain MRC1 (second series), hits give low values 0.99 | locus YDR150W, strain NUM1, hits give low values 1 | locus YDR363W, strain ESC2, hits give low values 1 | locus YER002W, strain NOP16, hits give low values 0.995 | locus YGR078C, strain PAC10, hits give low values 1 | locus YGR229C, strain SMI1, hits give low values 0.959 | locus YHR030C, strain SLT2, hits give low values 0.965 | locus YHR079C, strain IRE1, hits give low values 0.967 | locus YJL095W, strain BCK1, hits give low values 0.968 | locus YJR066W, strain TOR1, hits give low values 0.942 | locus YLR113W, strain HOG1, hits give low values 0.942 | locus YMR307W, strain GAS1, hits give low values 1.01 | locus YNL175C, strain NOP13, hits give low values 0.986 | locus YNL183C, strain NPR1, hits give low values 0.914 | locus YNL197C, strain WHI3, hits give low values 1.01 | locus YNL224C, strain SQS1, hits give low values 0.995 | locus YNL322C, strain KRE1, hits give low values 0.993 | locus YOR083W, strain WHI5 (second series), hits give low values 1.01 | locus YOR231W, strain MKK1, hits give low values 0.965 | locus YPL055C, strain LGE1, hits give low values 0.973 | locus YPL256C, strain CLN2, hits give low values 0.932

Reference: PubChem BioAssay AID1159580 (chemical genetic matrix, 2015)
